Source: PubChem
TDP1 cell noCPT – qHTS for Inhibitors of human tyrosyl-DNA phosphodiesterase 1 (TDP1): qHTS in cells in absence of CPT; DT40 Tdp1-/- hTDP1 cells, no CPT, ATP luminescence, 48 h; Potency, µM (titrated, usually from 46.2 µM), for the others: at the top dose activity change, negative = growth inhibition, most hits filed as inhibitors; 15% of 420,000 active; AID 686978, 2013; further: potency means the concentration at half of the fitted maximal effect; nearly all actives have a fitted effect of over 55% in size
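Camptothecin absent (DMSO only). Human TDP1-complemented DT40 knockout cells, 400 cells/well, 37 °C for minimum 48 hr; ATP measured via CellTiter-Glo, 30 min dark incubation, luminescence.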
TDP1 cell CPT – DT40-hTDP1 cell growth loss with CPT; chicken DT40 Tdp1-/-;hTDP1 cells + 20 nM CPT, ATP luminescence, 48 h; Potency, µM (series often up to 46.2 µM), inactives show top-dose activity change, negative = growth inhibition, usual class: inhibitors; 12% of 420,000 active; AID 686979; further: potency means the concentration at half of the fitted maximal effect; nearly all actives have a fitted effect of over 55% in size
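Chicken DT40 Tdp1-/- cells stably complemented with human TDP1 were seeded at 400 cells/well in medium containing 20 nM camptothecin, exposed to pin-transferred compounds, and grown at 37 °C for at least 48 hr. Viability was read as ATP luminescence.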
HT1080-NT tox – kills 2HG-producing HT-1080-NT fibrosarcoma cells | HT-1080-NT fibrosarcoma viability, CellTiter-Glo ATP luminescence, 48 h | Potency, µM (series often up to 46.1 µM), without a hit: at the top dose activity, negative = less viability, most hits filed as cytotoxic | 1.6% of 360,000 active;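 further: NT is the 2HG producing partner of a matched IDH1 knockdown line; potency means the concentration at half of the fitted maximal effect; 0% = DMSO-treated cells and -100% = media-only wells without cells; nearly all actives have a fitted effect of over 55% in size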
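Toxicity toward the 2HG-producing NT line was scored as %Activity, normalised to DMSO and no-cell wells, from CellTiter-Glo luminescence after 48 hours' treatment.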
HT1080 IDH1KD tx – kills HT-1080 cells with IDH1 knockdown; HT-1080 IDH1 knockdown viability, ATP luminescence, 48 h; Potency, µM (doses to about 46.1 µM), without a hit: at the top dose activity, negative = toxicity, actives largely listed as cytotoxic; 2% of 360,000 active; AID 686971;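 further: potency means the concentration at half of the fitted maximal effect; 0% = DMSO wells and -100% = cell-free medium wells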
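After a 2 h attachment period, IDH1KD HT-1080 cells took pin-transferred compound for 48 h at 37 °C; ATP-based luminescence after 10 min room-temperature reagent incubation reported viability.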
IL-1B inflam inh – inhibitors of inflammasome signaling (IL-1 beta secretion); THP-1 LPS/ATP IL-1B secretion, AlphaLISA, 16 h; active compounds read low; activity change, % at 57.5 µM; 4.7% of 360,000 active; AID 743279; in the data active means activity change below about -50%; inconclusive means mostly about -30% to -49%
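THP-1 cells pretreated 1 hr with compounds (up to 57.5 uM final), then stimulated with LPS (250 ng/mL final) plus ATP (1.25 mM final); secreted IL-1B measured by AlphaLISA after 16 hr, decreased signal indicating inhibition.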
* hit, by the source's call; ? = inconclusive; nt = no result shown; [ ] = another dose, or the depositor's remark. An excerpt weighted towards active compounds, which were near 19% of everything screened. Unless noted, the call rests on the fitted dose curve; in most records, active means well fitted curve in the direction sought with a large enough effect; inconclusive means small, poorly fitted or top-dose-only effect, or another doubt; inactive means no such curve, though single readings can be large; an effect the other way counts as inactive or inconclusive. Unless noted, on the % scale 0 is the no-effect control and ±100 the full control effect.

SMILES	TDP1 cell noCPT	TDP1 cell CPT	HT1080-NT tox	HT1080 IDH1KD tx	IL-1B inflam inh
COc1ccc2c(c1)OC[C@H]1[C@H]2N2C(=O)CN(Cc3ccc(Cl)cc3)C(=O)[C@@]2(C)[C@H]1c1ccccc1	?	8.2µM*	-6%	-1%	?
C/C=C/c1ccc(OCCCCNCc2ccco2)c(OC)c1	?	26µM*	-30%	?	-58*
CC(=O)c1cn(CCOc2ccccc2C)c2ccccc12	5.8µM*	8.2µM*	?	-20%	-16
Cc1cc(C(=O)Nc2ccc(Cl)cc2)c(C)n1-c1ccccc1	-25%	0%	?	?	-91*
CC(C)(C)C1CCC(=NNC(=O)C2COc3ccccc3O2)CC1 (stereo not drawn)	-20%	-13%	?	?	3
CC(C)CCN1C(=O)C2(OCCCO2)c2cc(Cl)ccc21	-26%	-18%	-10%	-1%	15
O=C(CNS(=O)(=O)c1ccc(Br)s1)N1CCN(c2ccc(F)cc2)CC1	23µM*	?	-2%	-1%	-1
Cc1ccc(C)c(CSC2=NCCN2C(=O)Cc2ccc([N+](=O)[O-])cc2)c1	18µM*	?	?	-27%	?
Cn1c(N=Nc2ccccc2)nc2ccccc21	7.3µM*	8.2µM*	8.2µM*	10µM*	0
COc1cc(-c2nc3ccc(C)cn3c2NCc2ccccc2)ccc1-c1cccc(Cl)c1	?	?	?	-11%	-7
Cc1cc(S(=O)(=O)Nc2cc3c(cc2NCc2ccccc2)n(C)c(=O)n3C)ccc1F	12µM*	7.3µM*	nt	nt	nt
O=c1[nH]c2cc3c(cc2cc1CN(Cc1nnnn1CC1CCCO1)C1CCCC1)OCO3 (stereo not drawn)	13µM*	?	-4%	-2%	3
CC(=O)c1ccc(NC(=O)COc2ccccc2-c2nc(C)no2)cc1	4%	-25%	nt	nt	nt
COCCN(CCOC)CC(O)COC(c1ccccc1)c1ccccc1 (stereo not drawn)	15µM*	0%	1%	-21%	-3
CCSc1cc(C)nc2ncnn12	7%	-13%	5%	5%	8
O=C(Nc1cccc([N+](=O)[O-])c1)N1CCN(c2ccccc2)CC1	?	-17%	1%	-4%	-23
COc1ccc(S(=O)(=O)N2CCOCC2)cc1NC(=O)CCNC(=O)c1ccc([N+](=O)[O-])cc1	7.3µM*	?	-3%[9.24 µM]	5.8µM*	-20
Cc1ccc(-c2nn(-c3ccccc3)cc2NC(=O)CCl)cc1	2.6µM*	3.3µM*	5.2µM*	7.3µM*	-100*
COc1ccc(C(=O)O)c(O)c1	-14%	2%	7%	4%	0
CCOC(=O)C1(CC2CCCCO2)CCN(Cc2cc3ccccc3[nH]2)CC1 (stereo not drawn)	16µM*	?	?	?	-91*
CC1(C)S[C@@H]2[C@H](NC(=O)[C@@H](NC(=O)N3CCNC3=O)c3ccccc3)C(=O)N2[C@H]1C(=O)O	-11%[21.1 µM]	-9%[21.1 µM]	nt	nt	nt
CCCCCCCCCCOC(=O)C[N+](C)(C)C/C=C(/C)Cl	3.7µM*	8.2µM*	-8%	-10%	?
CCOc1ccc(NC(=O)C2CCN(S(=O)(=O)c3ccc4c(c3)CC(C)N4C(C)=O)CC2)cc1 (stereo not drawn)	?	?	-3%	-8%	52
NC(=S)N/N=C/c1ccc(Br)o1	-15%	-20%	2%	1%	-11
Cc1ccc(-c2nn(-c3ccccc3)cc2CO)cc1	4%	13%	-8%	-14%	-23
SMILES	TDP1 cell noCPT	TDP1 cell CPT	HT1080-NT tox	HT1080 IDH1KD tx	IL-1B inflam inh
CC(C)OC(=O)/C(=C\c1ccc2c(c1)c1ccccc1n2C)NC(=O)c1ccccc1	21µM*	21µM*	0%	1%	-1
Cn1cccc1Cc1nnc(SCC(=O)NCC2CCCO2)n1C (stereo not drawn)	-22%	?	4%	10%	11
COc1ccc(/C=N/n2c(N)c(S(=O)(=O)c3cccs3)c3nc4ccccc4nc32)cc1OC	-20%	?	-8%	-8%	?
NC(=O)CSc1cn(CCNC(=O)c2cccs2)c2ccccc12	-17%	-4%	-6%	6%	41
COc1ccc(-c2nc3ccccn3c2NC2CCCCC2)cc1SC1CCCCC1	16µM*	?	?	?	-75*
C(=N\NC1=Nc2cccc3cccc1c23)/c1ccccc1	?	7%	-2%	-5%	-1
COc1ccc(OC)c(NS(=O)(=O)c2ccc(N3CCCC3=O)cc2)c1	0.37µM*	0.52µM*	0.52µM*	0.52µM*	63
CCN1C(=O)/C(=C2\SC(N3CCOCC3)=NC2=O)c2ccccc21	-1%	-14%	14%	11%	6
CCOC(=O)c1cccc(NC(=O)CCS(=O)(=O)c2ccc3c(c2)CCN3C(=O)CC)c1	-29%	?	nt	nt	nt
O=C(O)c1ccc(/C=C2\SC(=S)N(Nc3ccccc3)C2=O)cc1	0%	5%	?	4.6µM*	44
CCN(CC)S(=O)(=O)c1cccc(-c2nnc(SCC(=O)c3cc(C)n(C)c3C)o2)c1	21µM*	21µM*	15%	11%	-25
CCOC(=O)N1CCN(C(=O)CN(c2cccc(C(F)(F)F)c2)S(C)(=O)=O)CC1	-3%	2%	8%	2%	11
CC(C)C[C@@H](CN1CCC[C@@H]1CN1C(=S)NC[C@@H]1Cc1ccccc1)N1C[C@H](Cc2ccc(O)cc2)N(CC2CCCCC2)C1=S	23µM*	?	1%	1%	8
CNCc1nc(-c2ccc[nH]2)c2cc(Cl)ccc2n1	14µM*	11µM*	nt	nt	nt
CCCCC(=O)NC(c1ccc([N+](=O)[O-])cc1)c1c(O)ccc2ccccc12 (stereo not drawn)	21µM*	16µM*	16µM*	?	-60*
Cc1cc(C)n2nc(C(=O)N3CCCC(N4CCN(c5ccccc5C)CC4)C3)cc2n1 (stereo not drawn)	?	?	1%	-11%	-5
N#Cc1sc2nc(-c3cccs3)cc(-c3ccc(F)cc3)c2c1N	-1%	15%	0%	19%	8
COc1ccc([N+](=O)[O-])cc1-c1[nH]c(-c2ccc(C(=O)O)cc2)nc1-c1ccccc1	-1%	-6%	14%	-1%	31
Cc1ccccc1-c1cccc([C@@H]2C[C@H]3[C@H](CON3C)CN2S(=O)(=O)c2ccccc2C)c1	21µM*	?	-10%	-2%	-12
CCNC(=S)N(CCc1c(C)[nH]c2ccc(F)cc12)Cc1cccnc1	26µM*	?	-2%	-8%	-4
O=[N+]([O-])c1ccc2nc(-c3ccc(Cl)cc3)[nH]c2c1	16µM*	?	-10%	-10%	?
COc1ccc(Cl)cc1S(=O)(=O)N(C)CC(=O)N1CCCC1	3%	1%	6%	2%	25
COc1cc(OC)cc(-c2sc3ccc(OC)cc3c2-c2ccc(O)cc2)c1	?	?	?	?	-9
